Rows were chosen to be rich in hits. Some 4.6% of all compounds tested hit in one or more screens of this group.
TIM10 inh = inhibits growth of TIM10 yeast strain | S. cerevisiae TIM10 strain growth, BacTiter-Glo luminescence, 24 h | inhibition, % at 10 µM | actives 1.4% (n = 330,000);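 active means inhibition of 40% or more at the single tested concentration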;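 further: wild-type TIM10 isogenic control strain grown at permissive 25 °C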
V-ATPase pH = alters yeast V-ATPase proton transport. actives 0.37% (n = 350,000). S. cerevisiae, pHLuorin cytosolic pH fluorescence. response, % at 10 µM; in the data active means response mostly above about 7.3%, no sharp cut-off; inactive means mostly below about 5.4%; further: actives read high
tim10-1 inh = growth inhibitors of tim10-1 mutant yeast; S. cerevisiae tim10-1 ts strain growth, BacTiter-Glo, 24 h; inhibition, % at 20 µM; actives 2.2% (n = 330,000);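 active means inhibition of at least 40%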;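 further: mutant grown at 25 °C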
tim23-1 inh = tim23-1 yeast growth inhibition. S. cerevisiae tim23-1 growth, BacTiter-Glo luminescence, 24 h. inhibition, % at 20 µM. actives 1.3% (n = 330,000);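 active means growth inhibition of the mutant yeast at or above 50%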;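 further: temperature-sensitive mutant grown at 25 °C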
SKKanGAS inh = inhibitors of SKKanGAS S. pyogenes growth in kanamycin (SK-promoter or general growth effect); BacTiter-Glo, 6 h; inhibition, % at 7.5 µM; actives 1.3% (n = 300,000); AID 1662;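 active means mean replicate score, as percent of positive control median, at least 50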;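 further: strain carries kanamycin resistance gene driven by streptokinase promoter and grows in 40 µg/ml kanamycin; loss of luminescence reflects streptokinase promoter inhibition or plain growth inhibition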
PfHsp90 yeast 2 = growth inhibition of yeast expressing Plasmodium Hsp90 | S. cerevisiae expressing PfHsp90, BacTiter-Glo ATP, 48 h; yeast lacking PDR1 and PDR3 efflux regulators | inhibition, % at 9.4 µM | actives 0.32% (n = 310,000);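 active means every replicate shows inhibition above about 80%, whatever the replicate mean, limit read from the data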
tim10-1 conf = tim10-1 yeast growth inhibition, confirmed. inhibition, % at 20 µM. actives 56% (n = 7,400). S. cerevisiae tim10-1 ts strain growth, BacTiter-Glo, 24 h. shares compounds with tim10-1 inh;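 active means inhibition of yeast growth at or above a set limit in either of two repeat tests at 20 µM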;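 further: tim10-1 mutant grown at permissive 25 °C to find synthetic lethal compounds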
Large screens that a line does not name were inactive (follow-up assays come after a bar, where shown).

Cc1cc(C)n(S(=O)(=O)c2ccc(C(C)(C)C)cc2)n1	tim10-1 inh 43 (no result: PfHsp90 yeast 2) | tim10-1 conf 38
Cc1n[nH]c(C)c1CCCOc1ccccc1	SKKanGAS inh inconclusive
CCc1ccc(Nc2n[n+](-c3ccccc3)c(/C=C/c3ccccc3)s2)cc1	tim10-1 inh 43 (no result: V-ATPase pH, PfHsp90 yeast 2) | tim10-1 conf inactive
O=C(NC(=S)Nc1cccc(C(F)(F)F)c1)c1csnn1	tim10-1 inh 52.0 | tim10-1 conf 35.6
COc1ccc(CCNC(=O)c2cc(-c3ccc(Cl)c(Cl)c3)oc2C)cc1	tim10-1 inh 40, SKKanGAS inh 53 | tim10-1 conf 36
COc1ccc(-n2nc(C(=O)NCC(=O)NCCc3ccc(OC)c(OC)c3)c3ccccc3c2=O)cc1Cl	none
COc1ccc(Nc2nnc(SCC3CCCO3)s2)cc1 (stereo not drawn)	tim10-1 inh 46 | tim10-1 conf inactive
CC(=O)c1ccc(NS(=O)(=O)c2ccc(-c3cnc(C4CC4)o3)cc2)cc1	none
C/C(=N\NC(=S)Nc1ccc(C)cc1)c1cccc(N)c1	tim10-1 inh 42 | tim10-1 conf inactive
CCc1nn(CCCC(=O)N2CCN(c3cccc(C)c3C)CC2)c(=O)c2cc3occc3n12	tim10-1 inh 54 | tim10-1 conf inactive
Cc1ccc(NC2CCCN(C(=O)CSc3ccncc3)C2)cc1C (stereo not drawn)	none
O=C(CN1CCN(S(=O)(=O)c2ccccc2)CC1)Nc1ccc([N+](=O)[O-])cc1	tim10-1 inh 47 | tim10-1 conf 32
CCCc1ccc2oc(C(=O)N3CCC(C(N)=O)(N4CCCCC4)CC3)c(C)c2c1	tim10-1 inh 42 | tim10-1 conf inactive
Oc1ccc(-c2nnc(SCC3CCCCC3)o2)cc1	tim10-1 inh 44 (no result: PfHsp90 yeast 2) | tim10-1 conf inactive
COc1ccc(OC)c(NC(=O)C(C)OC(=O)c2cc3ccccc3[nH]2)c1 (stereo not drawn)	none (no result: TIM10 inh, tim10-1 inh, tim23-1 inh, SKKanGAS inh)
COc1ccccc1OCC(=O)Nc1ccc(S(=O)(=O)N(C)c2ccccc2)cc1	none
COC(CNC(=O)C(=O)NCC1CCCN1S(=O)(=O)c1cccs1)OC (stereo not drawn)	none (no result: PfHsp90 yeast 2)
COC(=O)c1ccccc1NC(=O)COC(=O)CO/N=C(\C)c1ccc2c(c1)OCO2	none
O=C(COc1ccccc1/C=C1\SC(=S)NC1=O)Nc1ccc(F)cc1	none (no result: SKKanGAS inh)
Cc1cccc(CS(=O)(=O)c2ncc(Cl)c(C(=O)NCc3ccccc3)n2)c1	tim10-1 inh 44 | tim10-1 conf inactive
CCOc1ccc(NC(=O)COc2ccc(S(=O)(=O)N3CCOCC3)cc2)cc1	none (no result: SKKanGAS inh, PfHsp90 yeast 2)
Cc1ccccc1OCC(=O)Nn1c(COc2ccccc2)nc2ccccc2c1=O	tim10-1 inh 45 | tim10-1 conf inactive
O=C(CCN1C(=O)S/C(=C\c2ccccc2)C1=O)NC1CCS(=O)(=O)C1 (stereo not drawn)	none
CC(=O)Nc1sc(NC(=O)c2ccco2)nc1-c1cccs1	none
COc1cc(CNC2CCCC2)c(Br)cc1OC1CCCC1	none
CCOc1ccc(NCC(=O)Nc2ccc(Cl)cc2C)cc1	tim10-1 inh 45.2 (no result: PfHsp90 yeast 2) | tim10-1 conf inactive
Cc1cc(C)c(NC(=O)CS(=O)CC(=O)N2CCN(c3ccc(F)cc3)CC2)c(C)c1 (stereo not drawn)	none
Cc1ccc(C(=O)NCCCN2CCN(CCCNC(=O)c3ccc(C)cc3)CC2)cc1	none
Cc1ccc(N2CC(C(=O)NCCC3=CCCCC3)CC2=O)cc1 (stereo not drawn)	none
Cc1cc(C)c(CSc2ncc(-c3ccc([N+](=O)[O-])cc3)[nH]2)c(C)c1	tim10-1 inh 45, SKKanGAS inh 73 | tim10-1 conf 34
Cc1cc(NS(=O)(=O)c2ccccc2)c([N+](=O)[O-])cc1C	tim10-1 inh 41.3 | tim10-1 conf inactive
CCOC(=O)NC1(NC2CCCCC2)Oc2ccccc2O1	tim10-1 inh 40.1 | tim10-1 conf inactive
C=C1CCN(C(CC(C)C)C(=O)OC)S(=O)(=O)c2ccccc21 (stereo not drawn)	none
COc1ccc(-c2[nH]c(-c3ccc4c(c3)OCO4)nc2-c2ccccc2)cc1	tim10-1 inh 54 | tim10-1 conf inactive
CCOc1cc2nc3c4ccccc4n(C)c3nc2cc1OCC	tim10-1 inh 47.4 | tim10-1 conf inactive
CCCN(CCC)S(=O)(=O)c1ccc(NC(=O)COc2ccccc2)cc1	tim10-1 inh 52 | tim10-1 conf 38
O=C(Nc1nnc(-c2ccncc2)o1)c1cccc(N2C(=O)CCC2=O)c1	none
COc1ccc(C(=O)/C=C/c2ccc(O)cc2)c2c1CC(O)C(C)(C)O2 (stereo not drawn)	none (no result: SKKanGAS inh)
N#Cc1cc(N)ccc1Sc1ccccc1	none
Cc1cc(C)c(NC(=O)c2cccc3c2C(=O)N(C2CCCCC2)C3)c(C)c1	tim10-1 inh 49 | tim10-1 conf inactive
O=C(CSc1ccc([N+](=O)[O-])cn1)Nc1cc(C(F)(F)F)ccc1N1CCOCC1	none
O=C(NCCc1csc(-c2ccc(Cl)cc2)n1)c1ccco1	tim10-1 inh 43.2 | tim10-1 conf inactive
COc1ccc(/C(N)=N/OC(=O)CN(C)S(=O)(=O)c2ccc(C)cc2)cc1	none (no result: TIM10 inh, tim10-1 inh, tim23-1 inh, SKKanGAS inh)
COc1ccc(Cn2c(/C=C/c3ccccc3)nc3ccccc32)cc1	tim10-1 inh 46 (no result: PfHsp90 yeast 2) | tim10-1 conf inactive
Brc1ccc(N=Nc2ccc3ccccc3n2)cc1	tim10-1 inh 40 | tim10-1 conf inactive
CCc1ccc(NS(=O)(=O)c2c(C(=O)N3CCCCCC3)c(C)n(C)c2C)cc1	none
COc1ccc(NC(=O)c2sc3nc(C)nc(N4CCN(c5ccccn5)CC4)c3c2C)cc1Cl	none
O=S(=O)(c1ccc(NC(=S)N/N=C/c2ccc(O)c(O)c2)cc1)N1CCOCC1	none
O=C(Nc1cc2nn(-c3ccccc3)nc2cc1Cl)c1ccco1	none
CC(OC(=O)/C=C/c1ccc2ccccc2n1)C(=O)NCc1ccccc1 (stereo not drawn)	tim10-1 inh 41 | tim10-1 conf inactive
COc1ccc(Cl)cc1NC(=O)CSc1nc(C)cc(C)n1	tim10-1 inh 41 | tim10-1 conf inactive
CC1=CC(=O)C=C(C)C1=NOC(=O)c1cccc([N+](=O)[O-])c1	none (no result: PfHsp90 yeast 2)
Cc1ccc(Cl)c(OCC(=O)NC2CCN(Cc3ccccc3)CC2)c1	tim10-1 inh 67.9 (no result: PfHsp90 yeast 2) | tim10-1 conf inactive
Cc1cccc(/C=C2\CS/C(=C\c3cccc(C)c3)C2=O)c1	tim10-1 inh 44 | tim10-1 conf 36
CC(C(=O)N(C)c1ccccc1)N1CCN(C(=O)c2ccccc2)CC1 (stereo not drawn)	none
CC1=NN(c2ccc(N)cc2)C(=O)C1	none
Cc1cccn2c(=O)c(C=O)c(N3CCN(c4ccc(F)cc4)CC3)nc12	tim10-1 inh 49 | tim10-1 conf 36
O=C(O)Cn1c(=O)c(-c2ccccc2)nc2ccccc21	none
CN(CCCS(=O)(=O)[O-])c1ccc(/C=C/c2ccc3ccccc3[n+]2C)cc1	tim10-1 inh 43 | tim10-1 conf inactive

Bioassay records deposited in PubChem BioAssay by several laboratories.
